Source: PubChem BioAssay (Tox21)
“And” between values parts separate entries of the source, which are not always exact repeats. Equal entries are not always repeated. Results filed as inconclusive are left out. A call without a number means that no potency is given here. Some compounds were tested as several samples or in several runs, with calls that do not always agree. The source made the active and inactive calls. Unless noted, calls come from the whole dose curve; as a rule, active = well fitted curve in the direction sought with a large enough effect in the repeat runs; inconclusive = weak or mixed curves; inactive = no such curve, though single readings can be large; an effect the other way counts as inactive or inconclusive.

Assays:
[1] = A CellTox Green Cytotoxicity Assay to monitor cytotoxicity in HepG2 cells - 8 hour (AID 1224890); note: nearly all actives have a fitted effect of over 45% in size; note: potency is the fitted concentration of half-maximal effect
Summary of the method: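 Continuous culture of HepG2 cells with a membrane-impermeant DNA dye; rising fluorescence marks dead cells. Compound exposure lasted up to 40 h at 37 C, with reads every 8 h from 0 h.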

[2] = qHTS assay to identify small molecule antagonists of the estrogen receptor alpha (ER-alpha) signaling pathway using the BG1 cell line in the presence of 0.1 nM 17-beta-estradiol - cell viability counter screen (AID 1259241); note: nearly all actives have a fitted effect of over 40% in size; note: potency is the fitted concentration of half-maximal effect
Summary of the method: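 Cytotoxicity counter-screen: live-cell protease activity measured by fluorescence (30 min reagent step) in the same wells. Cells were VM7Luc4E2 with endogenous ER-alpha and ERE-driven luciferase, treated 22 hr at 37C alongside 0.1 nM 17beta-estradiol final.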

[3] = qHTS assay to identify small molecule antagonists of the androgen receptor (AR) signaling pathway using the MDA cell line in the presence of 0.5 nM R1881 - cell viability counter screen (AID 1259242); note: nearly all actives have a fitted effect of over 45% in size; note: potency is the fitted concentration of half-maximal effect
Summary of the method: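 Fluorescence from CellTiter-Fluor, which reports protease activity of live cells, was read 30 min after reagent addition to MDA-kb2 cells that had been incubated 16 hr with compound and 0.5 nM R1881.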

[4] = qHTS assay to identify small molecule HDAC inhibitors (AID 1259364); note: top concentration of the series differs between compounds; nearly all actives have a fitted effect of over 45% in size
Summary of the method: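 Endogenous HDAC class I/II activity was measured in wild-type HCT-116 cells by HDAC-Glo luminescence after 2 h compound treatment.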

[5] = qHTS assay to identify small molecule HDAC inhibitors - cell viability counter screen (AID 1259365); note: series mostly up to about 92 µM; nearly all actives have a fitted effect of over 50% in size
Summary of the method: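 CellTiter-Glo luminescence (30 min, room temperature) reported viability after a 2 h compound exposure at 37 C. Cells: wild-type HCT-116, 1,500 per well, seeded the night before.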

[6] = qHTS assay to identify small molecule agonists of the sonic hedgehog signaling (Shh) pathway - cell viability counter screen (AID 1259366); note: nearly all actives have a fitted effect of over 50% in size; note: potency is the fitted concentration of half-maximal effect
Summary of the method: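 Cytotoxicity counter screen: CellTiter-Fluor reagent added after 23 h compound exposure, then 1 h at 37C and fluorescence read. Cells were 3T3 Gli1-Luc, seeded 2,000 per well and dosed 4 h post-plating.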

[7] = qHTS assay to identify small molecule antagonists of the sonic hedgehog signaling (Shh) pathway - cell viability counter screen (AID 1259367); note: nearly all actives have a fitted effect of over 55% in size; note: potency is the fitted concentration of half-maximal effect
Summary of the method: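 After a 4 hr settling period, 3T3 Gli1-Luc cells were treated with DMSO-dissolved chemicals and conditioned medium, kept 24 hr at 37C in 5% CO2, and assayed for viability by CellTiter-Fluor fluorescence following 1 hr reagent incubation.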

[8] = qHTS assay to identify small molecule agonists of the sonic hedgehog signaling (Shh) pathway (AID 1259368; calls by dose curve;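 note: NIH/3T3-derived 3T3Gli1-Luc cells carrying a stable Gli1-driven firefly luciferase reporter; series mostly up to about 92 µM; nearly all actives have a fitted effect of over 15% in size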)
Summary of the method: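 Luminescent signal was taken as a measure of Gli1-controlled luciferase expression in stably transfected NIH/3T3-derived cells that had been treated for 24 hr with compounds delivered in DMSO.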

[9] = qHTS assay to identify small molecule antagonists of the sonic hedgehog signaling (Shh) pathway (AID 1259369; calls by dose curve; note: nearly all actives have a fitted effect of over 45% in size; note: potency is the fitted concentration of half-maximal effect)
Summary of the method: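 Screening used 3T3Gli1-Luc cells at 2,000 per well, compounds delivered in DMSO, and conditioned medium as agonist stimulus; plates incubated 24hr at 37 C and 5% CO2 before a 30min luciferase step.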

[10] = target: Estrogen receptor beta (Homo sapiens) (UniProt Q92731); test: qHTS assay to identify small molecule agonists of the estrogen receptor beta (ER-beta) signaling pathway (AID 1259377; active = well fitted activation curve with a large enough effect in the signal ratio in the repeat runs, not every such curve was filed as active; the % refers to the signal ratio)
Summary of the method: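 Ratiometric beta-lactamase FRET read-out came after 2 h substrate loading at room temperature. It followed 16 h compound treatment at 37C of GripTite HEK293T cells carrying a UAS-bla reporter, plated in 2% charcoal-stripped FBS medium.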

[11] = target: Estrogen receptor beta (Homo sapiens) (UniProt Q92731); test: qHTS assay to identify small molecule antagonists of the estrogen receptor beta (ER-beta) signaling pathway (AID 1259378; active = well fitted inhibition curve with a large enough effect in the signal ratio in the repeat runs, not every such curve was filed as active; the % refers to the signal ratio; note: potency is the fitted concentration of half-maximal effect)
Summary of the method: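 ER-beta-UAS-bla HEK293T (GripTite) cells in 2% charcoal-stripped FBS medium were preincubated 6 hr at 37C, dosed with compound, then stimulated with 1 nM E2 (final) for 16 hr; beta-lactamase reporter read by B/G FRET fluorescence after 2 hr substrate loading.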

[12] = qHTS assay to identify small molecule agonists of the androgen receptor (AR) signaling pathway in the presence of an antagonist - cell viability counter screen (AID 1259379); note: nearly all actives have a fitted effect of over 25% in size; note: potency is the fitted concentration of half-maximal effect
Summary of the method: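 In MDA-kb2 cells (human breast carcinoma, MMTV-luciferase), compounds at 15 concentrations plus 3.0uM nilutamide; 16 hr, 37C, 0% CO2; CellTiter-Fluor fluorescence read for viability.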

[13] = qHTS assay to identify small molecule antagonists of the estrogen receptor beta (ER-beta) signaling pathway - cell viability counter screen (AID 1259382); note: series mostly up to about 92 µM; nearly all actives have a fitted effect of over 55% in size
Summary of the method: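 Tox21 10K library tested in qHTS format on ER-beta-bla HEK293T cells stimulated with 1nM E2; 16 hr treatment at 37C. Same-well CellTiter-Glo luminescence served as the cell viability measure.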

[14] = qHTS assay to identify small molecule agonists or antagonists of the thyroid stimulating hormone receptor (TSHR) signaling pathway - wild type cell line counter screen (AID 1259384; calls by dose curve)
Summary of the method: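 Wild-type HEK293 cells were plated 18 h at 37 C/5% CO2, pin-dosed with compound plus Ro20-1724 medium, held 30 min at room temperature, then given cAMP-d2 and anti-cAMP-cryptate; fluorescence was read after 1 h. Fifteen concentrations, triplicate.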

[15] = qHTS assay to identify small molecule phospholipidosis (PLD) inducers (AID 1259344; active = well fitted curve in the direction sought with a large enough effect; an effect the other way counts as inactive or inconclusive)
Summary of the method: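 HepG2 cells grown on collagen I take up LipidTOX Red while exposed to compound for 24 h; after fixation they are imaged at 20x and pit metrics are extracted.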

[16] = qHTS assay to identify small molecule agonists of the estrogen receptor beta (ER-beta) signaling pathway - cell viability counter screen (AID 1259380); note: nearly all actives have a fitted effect of over 30% in size; note: potency is the fitted concentration of half-maximal effect
Summary of the method: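 Viability of ER-beta-UAS-bla HEK293T cells was determined by CellTiter-Glo luminescence following 16 hr treatment with test compounds at 37C.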

[17] = target: Estrogen receptor (Homo sapiens) (UniProt P03372); test: qHTS assay to identify small molecule agonists of the estrogen receptor alpha (ER-alpha) signaling pathway in the presence of an antagonist (AID 1259383; calls by dose curve; note: top concentration of the series differs between compounds; nearly all actives have a fitted effect of over 15% in size)
Summary of the method: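 In VM7Luc4E2 cells, 4,000 per well, compounds at 15 concentrations were co-incubated 22hr at 37C with 10.0nM final ICI-182,780. Luminescence from the stably transfected 4×ERE-luciferase reporter was recorded 30min after ONE-Glo addition.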

[18] = target: Androgen receptor (Homo sapiens) (UniProt P10275); test: qHTS assay to identify small molecule agonists of the androgen receptor (AR) signaling pathway in the presence of an antagonist (AID 1259381; calls by dose curve; note: nearly all actives have a fitted effect of over 15% in size)
Summary of the method: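 Here, 15-concentration compound series were pin-transferred onto MDA-kb2 MMTV-luciferase cells already dosed with nilutamide (3.0uM final). After 16hr at 37C, ONE-Glo was added and luminescence read 30min later at room temperature.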

Chain of Estrogen receptor beta (Homo sapiens) (Q92731 whole entry, looked up): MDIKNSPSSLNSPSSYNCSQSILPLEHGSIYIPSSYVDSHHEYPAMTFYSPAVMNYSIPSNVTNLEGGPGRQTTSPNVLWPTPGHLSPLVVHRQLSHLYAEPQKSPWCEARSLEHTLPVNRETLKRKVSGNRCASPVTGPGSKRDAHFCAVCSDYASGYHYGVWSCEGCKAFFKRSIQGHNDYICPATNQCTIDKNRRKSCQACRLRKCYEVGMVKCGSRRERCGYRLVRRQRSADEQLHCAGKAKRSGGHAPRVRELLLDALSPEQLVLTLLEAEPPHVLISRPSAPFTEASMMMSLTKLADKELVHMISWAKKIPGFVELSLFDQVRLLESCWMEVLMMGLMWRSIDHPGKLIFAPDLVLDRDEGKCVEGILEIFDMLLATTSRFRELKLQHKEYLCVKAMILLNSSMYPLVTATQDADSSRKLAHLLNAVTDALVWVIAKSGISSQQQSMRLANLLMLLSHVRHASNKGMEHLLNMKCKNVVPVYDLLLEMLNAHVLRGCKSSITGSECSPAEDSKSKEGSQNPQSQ
Chain of Estrogen receptor (Homo sapiens) (P03372 whole entry, looked up): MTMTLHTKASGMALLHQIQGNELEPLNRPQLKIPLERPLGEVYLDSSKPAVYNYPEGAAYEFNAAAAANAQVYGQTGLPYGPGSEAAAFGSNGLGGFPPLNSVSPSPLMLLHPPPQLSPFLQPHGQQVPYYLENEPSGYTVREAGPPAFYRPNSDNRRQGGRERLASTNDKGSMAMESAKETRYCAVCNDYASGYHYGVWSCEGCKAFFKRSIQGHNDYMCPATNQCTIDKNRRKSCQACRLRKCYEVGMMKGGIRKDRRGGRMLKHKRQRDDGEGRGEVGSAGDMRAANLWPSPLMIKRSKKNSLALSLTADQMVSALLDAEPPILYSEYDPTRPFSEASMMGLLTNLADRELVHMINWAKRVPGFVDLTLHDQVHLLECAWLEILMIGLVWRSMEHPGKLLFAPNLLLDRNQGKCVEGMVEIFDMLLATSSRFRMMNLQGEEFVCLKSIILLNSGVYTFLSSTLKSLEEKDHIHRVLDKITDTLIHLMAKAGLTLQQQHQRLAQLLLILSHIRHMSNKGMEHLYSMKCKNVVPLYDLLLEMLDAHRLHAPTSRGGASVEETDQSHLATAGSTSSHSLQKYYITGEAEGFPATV
Chain of Androgen receptor (Homo sapiens) (P10275 whole entry, looked up): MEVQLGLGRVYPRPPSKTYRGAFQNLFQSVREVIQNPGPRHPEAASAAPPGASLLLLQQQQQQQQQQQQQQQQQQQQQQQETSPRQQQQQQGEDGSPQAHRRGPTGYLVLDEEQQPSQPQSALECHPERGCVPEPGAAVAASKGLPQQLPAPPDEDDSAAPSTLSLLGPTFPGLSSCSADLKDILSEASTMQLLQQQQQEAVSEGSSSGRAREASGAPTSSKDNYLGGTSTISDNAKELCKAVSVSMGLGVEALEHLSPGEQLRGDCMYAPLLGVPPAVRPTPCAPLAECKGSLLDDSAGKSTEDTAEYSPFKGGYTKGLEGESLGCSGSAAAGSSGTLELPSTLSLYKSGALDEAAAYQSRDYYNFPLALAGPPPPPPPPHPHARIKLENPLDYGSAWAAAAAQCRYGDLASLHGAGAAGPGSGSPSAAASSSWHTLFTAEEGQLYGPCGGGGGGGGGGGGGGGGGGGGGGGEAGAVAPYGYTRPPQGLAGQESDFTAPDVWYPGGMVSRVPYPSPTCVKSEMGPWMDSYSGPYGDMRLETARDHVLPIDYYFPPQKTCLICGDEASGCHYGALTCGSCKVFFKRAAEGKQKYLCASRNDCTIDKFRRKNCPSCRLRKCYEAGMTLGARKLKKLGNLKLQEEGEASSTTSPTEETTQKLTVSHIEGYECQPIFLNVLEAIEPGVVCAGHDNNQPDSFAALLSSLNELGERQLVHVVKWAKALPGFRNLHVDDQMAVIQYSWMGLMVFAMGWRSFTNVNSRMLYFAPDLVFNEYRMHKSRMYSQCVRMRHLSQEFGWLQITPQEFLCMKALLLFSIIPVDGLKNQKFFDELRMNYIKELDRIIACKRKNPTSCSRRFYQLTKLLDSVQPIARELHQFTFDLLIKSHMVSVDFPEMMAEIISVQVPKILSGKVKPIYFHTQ

Row | SMILES | Potency [1] | Potency [2] | Potency [3] | Potency [4] | outcome [5] | Potency [6] | Potency [7] | Potency [8] | Potency [9] | Potency [10] | Potency [11] | Potency [12] | Potency [13] | outcome [14] | Potency [15] | PLD induction [15] | Potency [16] | Potency [17] | outcome [18]
1 | CCCCC/C=C/C=C/C=O | inactive | inactive | inactive | inactive | inactive | inactive | inactive | inactive | inactive and 34.4 µM (active) | inactive | inactive | 68 µM (active) and inactive | inactive | inactive | – | – | – | – | –
2 | O=C1c2cccc(O)c2C(=O)c2c(O)cccc21 | inactive | inactive | inactive | – | inactive | inactive | inactive | inactive | inactive | – | inactive | – | inactive | inactive | inactive | – | – | – | –
3 | Cc1ccc(C(=O)c2cc(O)c(O)c([N+](=O)[O-])c2)cc1 | inactive | inactive | 54.5 µM (active) | inactive | inactive | inactive | 54.5 µM (active) and inactive | inactive | 24.3 µM (active) | – | – | 54.5 µM (active) and 29.8 µM (active) | inactive | inactive | – | 0.47% [at 7.66 µM] (inactive) | inactive | – | –
4 | CN(C)c1nc(N(C)C)nc(N(C)C)n1 | inactive | inactive | inactive | inactive | inactive | inactive | inactive | inactive | inactive | inactive | inactive | inactive | inactive | inactive | inactive | – | inactive | – | –
5 | Brc1cc(Oc2cc(Br)c(Br)c(Br)c2Br)c(Br)c(Br)c1Br | inactive | inactive | inactive | inactive | inactive | inactive | inactive | inactive | inactive | – | – | inactive | inactive | inactive | – | – | 6.89 µM (active) and inactive | – | –
6 | O=C1OC2(c3cc(Br)c(O)c(Br)c3Oc3c2cc(Br)c(O)c3Br)c2c(Cl)c(Cl)c(Cl)c(Cl)c21 | 3.47 µM (active) and 16.7 µM (active) | 8.64 µM (active) and 23.4 µM (active) | 6.12 µM (active) and 18.6 µM (active) | inactive | inactive | 9.7 µM (active) and 16.6 µM (active) | 3.86 µM (active) and 14.8 µM (active) | inactive | inactive | inactive | – | 21.7 µM (active) and 16.6 µM (active) | inactive | inactive | – | – | inactive | inactive | –
7 | CC(=O)O[C@]1(C(C)=O)CC[C@H]2[C@@H]3C=C(Cl)C4=CC(=O)[C@@H]5C[C@@H]5[C@]4(C)[C@H]3CC[C@@]21C | inactive | inactive | inactive | inactive | inactive | inactive | inactive | inactive | 4.32 µM (active) and 27.3 µM (active) and inactive | inactive | 54.5 µM (active) | inactive | inactive | inactive | – | – | inactive | – | –
8 | O=C(c1ccccc1)c1ccccc1O | inactive | inactive | inactive | inactive | inactive | inactive | inactive | inactive | inactive | inactive | inactive | inactive | inactive | inactive | – | – | inactive | – | inactive
